# Results from PubChem BioAssay (NCATS).
# Results filed as inconclusive are left out. Unmarked numbers belong to inactive results. Calls of active or inactive are those of the source. The call rests on the fitted dose curve; in most records, active means well fitted activation curve with a large enough effect; inconclusive means small, poorly fitted or top-dose-only effect; inactive means no such curve, though single readings can be large or run the other way.
# Target: D(1A) dopamine receptor (Homo sapiens) (UniProt P21728)
# Sequence (P21728 whole entry, looked up): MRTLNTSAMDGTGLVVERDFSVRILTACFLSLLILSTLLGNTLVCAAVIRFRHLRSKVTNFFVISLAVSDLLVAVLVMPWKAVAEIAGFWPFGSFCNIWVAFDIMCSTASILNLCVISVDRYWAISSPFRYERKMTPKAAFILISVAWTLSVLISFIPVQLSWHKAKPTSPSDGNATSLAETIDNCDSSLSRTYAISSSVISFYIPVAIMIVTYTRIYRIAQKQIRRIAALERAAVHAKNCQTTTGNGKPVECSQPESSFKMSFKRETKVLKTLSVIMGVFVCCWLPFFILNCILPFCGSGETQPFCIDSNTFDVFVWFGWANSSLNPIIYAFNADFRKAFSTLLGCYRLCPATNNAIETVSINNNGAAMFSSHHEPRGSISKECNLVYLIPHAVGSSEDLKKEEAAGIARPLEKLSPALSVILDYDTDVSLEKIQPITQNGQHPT
# Test: HTS Assay for Allosteric Agonists of the Human D1 Dopamine Receptor: Primary Screen for Potentiators (AID 488982); on activity, positive = potentiation: 0% is about no effect
# Conditions: HEK293 T-REx D1 inducible cells, calcium flux, kinetic fluorescence; series mostly up to 8.37 µM; activity, positive = potentiation: at the top concentration
# From the text: Dopamine receptors (DARs) are involved in the etiology and/or therapy of a number of neuropsychiatric and endocrine disorders. For instance, all receptor-based antiparkinsonian drugs work via stimulating the […] DAR subtype whereas all FDA-approved antipsychotic agents are antagonists of this receptor. […] There are three different types of allosteric modulators that we are seeking, two of which will stimulate or augment receptor signaling, allosteric agonists and potentiators, while the third, allosteric antagonists, will attenuate receptor signaling. The present primary screening assay measures compound agonism by tracking calcium flux in a […], inducible Hek293 Trex D1 cell line.
# Freshly passaged cells are plated in 1536 well black, clear bottom plates at a density of 4000 cells/well in 3 ul of complete media containing 1x tetracycline inducer. After an overnight incubation at 30 C in 5% CO2, cells are loaded with 2 ul of the no wash Calcium Assay Kit (ABD Bioquest) and incubated at room temperature for 30 to 90 minutes. A 10 cycle (1 second/cycle) baseline measurement is taken and then the FDSS online 1536 pintool delivers 23 nl of compound library (as well as dopamine controls) to the plate. The plate is measured for kinetically at 1 cycle/sec for 180 seconds and is considered to be the agonist portion of the assay (eg, compounds which activate a positive calcium response during this portion are flagged as potential agonists). Following the 180 second read, 1 ul of an EC20 of dopamine is delivered by an onboard pipette head. Measurements are taken kinetically for an additional 180 seconds.
# Potency means the concentration at half of the fitted maximal effect.
SMILES,"activity, positive = potentiation",Potency
Cc1[nH]c(=O)c(C#N)cc1-c1ccncc1,-4.44%,–
O=C1CCC(N2C(=O)c3ccccc3C2=O)C(=O)N1 (stereo not given),15%,–
Cc1ccccc1C(OCCN(C)C)c1ccccc1 (stereo not given),-26.8%,–
O=c1[nH]cnc2[nH]ncc12,-12%,–
Cc1oncc1C(=O)Nc1ccc(C(F)(F)F)cc1,-36.6%,–
NC(=O)c1cnccn1,36.4%,–
Oc1ccc(C2CNCCc3c2cc(O)c(O)c3Cl)cc1 (stereo not given),-53%,–
O=C1CCc2cc(OCCCCc3nnnn3C3CCCCC3)ccc2N1,-17.2%,–
O=c1n(CCCN2CCN(c3cccc(Cl)c3)CC2)nc2ccccn12,-89.1%,–
Nc1ccc(S(=O)(=O)Nc2ccnn2-c2ccccc2)cc1,12.9%,–
c1ccc([C@H]2CN3CCSC3=N2)cc1,17.5%,–
OC(CCN1CCCCC1)(c1ccccc1)C1CC2C=CC1C2 (stereo not given),23.6%,–
Cc1cnc(NC(=O)C2=C(O)c3ccccc3S(=O)(=O)N2C)s1,26.4%,–
CC(C)(C)NCC(O)c1ccc(O)c(CO)c1 (stereo not given),–,inactive
Nc1ncnc2nc(-c3ccc(N4CCOCC4)nc3)cc(-c3cccc(Br)c3)c12,20%,–
CC(C)C[C@H](NC(=O)[C@@H](O)[C@H](N)Cc1ccccc1)C(=O)O,18.1%,–
CC(C)(Sc1ccc(CCN(CCCCC2CCCCC2)C(=O)NC2CCCCC2)cc1)C(=O)O,144%,–
Cn1cnc([N+](=O)[O-])c1Sc1ncnc2nc[nH]c12,24.2%,–
Nc1nc2ccc(OC(F)(F)F)cc2s1,-9.62%,–
CC(=O)Oc1ccccc1C(=O)O,2.93%,–

SMILES,"activity, positive = potentiation",Potency
Cc1cccc(-c2[nH]c(C(C)(C)C)nc2-c2ccc3nccnc3c2)n1,-4.69%,–
NCCCC(N)(C(=O)O)C(F)F (stereo not given),-10.4%,–
C[C@]12CCC(=O)C=C1CC[C@@H]1[C@@H]2[C@@H](O)C[C@@]2(C)[C@H]1CC[C@]2(O)C(=O)CO,29.2%,–
CC(C[N+](C)(C)C)OC(N)=O (stereo not given),13.8%,–
NC(N)=NC(=O)c1nc(Cl)c(N)nc1N,-22.7%,–
CCCC(CCC)C(=O)O,3.7%,–
CCCCNc1cc(C(=O)O)cc(S(N)(=O)=O)c1Oc1ccccc1,4.86%,–
O=C(O)COCCN1CCN(C(c2ccccc2)c2ccc(Cl)cc2)CC1 (stereo not given),4.34%,–
CCN(CC)CCCC(C)Nc1ccnc2cc(Cl)ccc12 (stereo not given),-9.72%,–
Cc1ccc(N(CC2=NCCN2)c2cccc(O)c2)cc1,-93.5%,–
CCn1cc(C(=O)O)c(=O)c2cc(F)c(N3CCNC(C)C3)c(F)c21 (stereo not given),9.18%,–
NNCCc1ccccc1,37.4%,–
CNC[C@H](O)c1cccc(O)c1,-11.4%,–
C1COC(NC(C2CC2)C2CC2)=N1,-1.43%,–
O=NN(CCCl)C(=O)NCCCl,6.71%,–
CCOC(=O)C1=C[C@]2(CC)CCCN3CCc4c(n1c1ccccc41)[C@@H]32,–,3.26 µM (active)
N=c1nc(N2CCCCC2)cc(N)n1O,8.79%,–
N[C@@H]1CONC1=O,-3.47%,–
OC(CN1CCC(Cc2ccc(F)cc2)CC1)c1ccc(Cl)cc1 (stereo not given),-48.9%,–
Cc1cc2c(C(C)C)c(O)c(O)c(C=O)c2c(O)c1-c1c(C)cc2c(C(C)C)c(O)c(O)c(C=O)c2c1O,-4.43%,–
